Experimental data published in PubChem BioAssay (EPA / NIEHS).
The source made the active and inactive calls. How the source made its calls: active means hit-call score of the fitted dose curve at least 0.9, where 1 is the maximum; inactive means score below 0.9.

Experiment: APR_HepG2_StressKinase_72hr: Apredica 72-hour HepG2 Assay for Stress Kinase (AID 2282921)
Conditions: HepG2 stress kinase (phospho-c-Jun) imaging, actives raise or lower the signal
Procedure: APR_HepG2_72hr is a cell-based, multiplexed-readout assay that uses HepG2, a human liver cell line, with measurements taken at 72 hours after chemical dosing in a 384-well plate.APR_HepG2_StressKinase_72hr is one of 10 assay component(s) measured or calculated from the APR_HepG2_72hr assay. It is designed to make measurements of enzyme activity, a form of enzyme reporter, as detected with fluorescence intensity signals by HCS Fluorescent Imaging technology.Data from the assay component APR_HepG2_StressKinase_72hr was analyzed into 1 assay endpoint. This assay endpoint, APR_HepG2_StressKinase_72hr, was analyzed with bidirectional fitting relative to DMSO as the negative control and baseline of activity. Using a type of enzyme reporter, measures of protein for gain or loss-of-signal activity can be used to understand the signaling at the pathway-level as they relate to the gene . Furthermore, this assay endpoint can be referred to as a primary readout, because this assay has produced multiple assay endpoints where this one serves a signaling function. To generalize the intended target to other relatable targets, this assay endpoint is annotated to the cell cycle intended target family, where the subfamily is stress response.
Cells were treated with dimethyl sulfoxide (DMSO) as a solvent control at a final concentration of 0.5% v/v or with compounds in DMSO with a resulting final DMSO concentration of 0.5% v/v. Compound treatment was done at concentrations of 0.39, 0.78, 1.56, 3.12, 6.24, 12.5, 25, 50, 100, and 200 uM in duplicate on each plate. Cells were treated with compounds for 1, 24, or 72 hr. Carbonyl […] m-chloro-phenylhydrazone (CCCP) and taxol were used as positive controls for mitochondrial function and cytoskeletal stability, respectively; DMSO served as the negative control for this experiment. Cells were fixed by the direct addition of 50 uL formaldehyde in Hank's Balanced Salt Solution (HBSS) to a final concentration of 3.7%. After incubation in the fixation medium for 30 min at room temperature (293-298 K), cells were rinsed twice with HBSS and treated with cell permeabilization buffer (16 uL of 0.5% Triton X-100) for 10 min at room temperature (293-298 K) before labeling. For mitochondrial membrane potential and mitochondrial measurements, pre-fixed cells were incubated with 50 uL of MitoTracker Red CMXRos (Invitrogen) at a concentration of 250 nM for 30 min before fixation. In the remaining cases, post-fixed cells were labeled by incubation with a multiplexed mixture of primary antibodies in HBSS for 60 min at room temperature (293-298 K) to detect immunoreactivity of c-Jun (1:500), phospho-histone H3 (1:100), phospho-histone H2A.x (1:200), p53 (1:400), alpha-tubulin (1:200) and Hoechst 33342 (2 ug/mL). Cells were labeled for multiplexed imaging on two separate plates: a) Hoechst 33342, MitoTracker Red, phospho-histone H3, and alpha-tubulin, and b) Hoechst 33342, phospho-histone H2A.x, and c-Jun. A final rinse with HBSS (50 uL) was performed before analysis. The primary and secondary antibodies for the proteins were phospho-histone H3 (rabbit anti-phospho-histone H3 and FITC-donkey anti-rabbit IgG), phospho-histone H2A.x (mouse anti-phospho-histone H2A.x and FITC-donkey anti-mouse IgG), c-Jun (rabbit anti-phospho-c-Jun and Cy3-donkey anti-rabbit IgG), p53 (sheep anti-p53 and Cy5-donkey anti-sheep IgG), alpha-tubulin (mouse anti-alpha-tubulin and Cy5-donkey anti-mouse IgG). These antibodies are available as the CellCiphr HepG2 assay kit (Millipore).Digital images of each well were captured using a Cellomics ArrayScan VTI (Thermo Scientific Cellomics) (0.8 NA objective, 0.63x optical coupler, and XF-93 filter set) at 20x magnification. The images were acquired using the autofocus feature of the ArrayScan instrument, which entails the following steps. First, the camera focuses on channel 1 (Hoechst 33342), where nuclei are identified. Second, a Z offset of 1 um is used for capturing mitochondria (MitoTracker Red). […]

Question: Which outcome does the source give for `CCCCCCCCCCCCCCCCCC(=O)O` here?
Answer: The outcome was “inactive”.

Question: For `Cc1cc(=O)[nH]c(=S)[nH]1`, which outcome is on record?
Answer: Its outcome is “inactive”.

Question: For `Cc1nc(C)nc(N2C[C@@H](C)N(c3ccnc([C@@H](C)O)n3)[C@@H](C)C2)n1`, which outcome is on record?
Answer: Its outcome is “inactive”.

Question: Which AC50 does the source give for `COc1ccc(S(=O)(=O)N2C(=O)[C@@](c3ccccc3OC)(N3C[C@H](O)C[C@H]3C(=O)N(C)C)c3cc(Cl)ccc32)c(OC)c1` here?
Answer: Its AC50 is 100 µM (active).

Question: With `CC(C)c1ccc(C(=O)N=C(N)N)cc1S(C)(=O)=O` as the compound, how does the outcome read?
Answer: Its outcome is “inactive”.

Question: For `Cc1cccc([N+](=O)[O-])c1C`, which outcome is on record?
Answer: Its outcome is “inactive”.

Question: Which outcome does the source give for `CCCCOC(=O)CCCCCCCCC(=O)OCCCC` here?
Answer: Its outcome is “inactive”.

Question: Which outcome does the source give for `O=C(N[C@@H](Cc1ccccc1)[C@@H](O)C(=O)N1C[C@@H](O)[C@@H](O)C1)c1cc2cc(Cl)ccc2[nH]1` here?
Answer: Its outcome is “inactive”.

Question: Which outcome does the source give for `COCCOC[C@H](CC1(C(=O)NC2CCC(C(=O)O)CC2)CCCC1)C(=O)Oc1ccc2c(c1)CCC2` (stereo not given in full) here?
Answer: Its outcome is “inactive”.

Question: Which outcome does the source give for `Oc1ccc2c(c1)OC[C@@H](N1CCC(O)(c3ccc(F)cc3)CC1)[C@H]2O` here?
Answer: The outcome was “inactive”.

Question: Which outcome does the source give for `O=C(O)Cc1ccccc1Nc1c(Cl)cccc1Cl` here?
Answer: Its outcome is “inactive”.

Question: For `CN1CCCC1=O`, which outcome is on record?
Answer: The outcome was “inactive”.

Question: For `NC(=O)Cn1c(=O)cc(CCN2CCN(c3nccc4sccc34)CC2)c2ccc(F)cc21`, which outcome is on record?
Answer: Its outcome is “inactive”.

Question: For `CC(=O)C(C)=CC1C(C)=CCCC1(C)C` (stereo not given), which outcome is on record?
Answer: Its outcome is “inactive”.

Question: With `CNCc1cc(F)ccc1Oc1ccc(Cl)c(Cl)c1` as the compound, how does the outcome read?
Answer: Its outcome is “inactive”.

Question: Which outcome does the source give for `CC1(C)NC(=O)NC1=O` here?
Answer: Its outcome is “inactive”.

Question: For `CCOc1ccc2c(c1)C(C)=CC(C)(C)N2`, which outcome is on record?
Answer: Its outcome is “inactive”.

Question: Which outcome does the source give for `CCCCCCCCCCCCCO` here?
Answer: The outcome was “inactive”.

Question: Which outcome does the source give for `CC(=O)OCCOCCOCCOC(C)=O` here?
Answer: Its outcome is “inactive”.

Question: Which outcome does the source give for `OC[C@@H](O)[C@@H](O)[C@H](O)[C@H](O)CO` here?
Answer: The outcome was “inactive”.

Question: For `C=CCc1ccc(O)c(OC)c1`, which outcome is on record?
Answer: Its outcome is “inactive”.

Question: Which outcome does the source give for `CCOC(=O)C(C)(C)Oc1ccc(Cl)cc1` here?
Answer: The outcome was “inactive”.

Question: With `CCCCCCCCCCC` as the compound, how does the outcome read?
Answer: The outcome was “inactive”.

Question: With `CCCCCCOCCO` as the compound, how does the outcome read?
Answer: The outcome was “inactive”.

Question: With `C=CCOC(=O)c1ccccc1C(=O)OCC=C` as the compound, how does the outcome read?
Answer: Its outcome is “inactive”.

Question: For `COc1cc(/C=C/C(=O)CC(=O)/C=C/c2ccc(O)c(OC)c2)ccc1O`, which AC50 is on record?
Answer: The AC50 was 11.2 µM (active).

Question: Which outcome does the source give for `COc1cc(S(=O)(=O)O)c(C)cc1N=Nc1c(O)ccc2cc(S(=O)(=O)O)ccc12` here?
Answer: Its outcome is “inactive”.

Question: With `Cc1ccc(N(C)C)cc1` as the compound, how does the outcome read?
Answer: Its outcome is “inactive”.

Question: With `CC1=C(/C=C/C(C)=C/C=C/C(C)=C/CO)C(C)(C)CCC1` as the compound, how does the outcome read?
Answer: Its outcome is “inactive”.

Question: Which outcome does the source give for `CCCCN(CCCC)CCCC` here?
Answer: The outcome was “inactive”.

Question: With `Clc1cc(Cl)c(Cl)cc1Cl` as the compound, how does the outcome read?
Answer: Its outcome is “inactive”.

Question: For `CCCCCC(=O)O`, which outcome is on record?
Answer: The outcome was “inactive”.

Question: With `O=C(O)CCCCC(=O)O` as the compound, how does the outcome read?
Answer: Its outcome is “inactive”.

Question: Which outcome does the source give for `CCCCCCCCCCCCCCCC` here?
Answer: Its outcome is “inactive”.

Question: With `CCCCCCCC=O` as the compound, how does the outcome read?
Answer: Its outcome is “inactive”.

Question: Which AC50 does the source give for `Nc1ccccc1N` here?
Answer: Its AC50 is 59.9 µM (active).

Question: Which outcome does the source give for `Cc1ccccc1Cl` here?
Answer: Its outcome is “inactive”.

Question: Which outcome does the source give for `O=c1[nH]cc(F)c(=O)[nH]1` here?
Answer: The outcome was “inactive”.

Question: Which outcome does the source give for `CC=Cc1ccc(O)c(OC)c1` here?
Answer: The outcome was “inactive”.

Question: For `CCCCc1ccc2c(n1)[C@@H](c1ccc(OC)cc1C[C@H](C)C(=O)O)[C@H](C(=O)O)[C@H]2c1ccc2c(c1)OCO2`, which outcome is on record?
Answer: The outcome was “inactive”.
